The values that follow come from paper PMC7862700, “An all-to-all approach to the identification of sequence-specific readers for epigenetic DNA modifications on cytosine”.

Common to all, as to assay: DAPPL (digital affinity profiling via proximity ligation, sequencing); 10 mM Tris-HCl pH 7.5, 50 mM NaCl, 1 mM DTT, 4% glycerol, room temperature, 30 min; GST-TFs on glutathione beads, 16-mer random dsDNA library, 0.1% formaldehyde crosslink after washing; high values mean tight binding
For one assay, the target named is T1, FEV (Homo sapiens, UniProt Q99581 1-238).
T1 sequence: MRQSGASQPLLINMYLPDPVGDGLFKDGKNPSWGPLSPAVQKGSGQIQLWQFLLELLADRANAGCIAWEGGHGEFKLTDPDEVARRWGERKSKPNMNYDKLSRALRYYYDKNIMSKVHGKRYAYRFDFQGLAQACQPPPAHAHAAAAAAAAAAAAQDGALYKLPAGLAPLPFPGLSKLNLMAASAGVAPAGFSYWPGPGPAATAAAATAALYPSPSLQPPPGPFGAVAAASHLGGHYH
The settings on record: protein: recombinant; tags: N-terminal GST; dsDNA, one strand shown. Summed up:
(§1)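 Human transcription factors were made in yeast as GST fusions, captured on glutathione beads and barcoded with DNA. With a tag-only sample included, the pool was incubated with 200 nmole of a random double-stranded 16-mer DNA library in Tris/NaCl/DTT/glycerol buffer at room temperature for 30 min, then crosslinked with 0.1% formaldehyde after washing, ligated by proximity, amplified and sequenced. For binding signal, each hexamer's read frequency for a factor is divided by its frequency for the tag-only sample.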

Another assay deals with ETV5 (Homo sapiens, UniProt P41161 1-510). Particulars: protein: recombinant; tags: N-terminal GST; dsDNA, one strand shown. In outline:
as §1

In another assay the target is HSF1 (Homo sapiens, UniProt Q00613 1-529). The settings on record: protein: recombinant; tags: N-terminal GST; chain copies: 3; dsDNA, one strand shown. Summed up:
as §1

In another assay the target is T2, SPIC (Homo sapiens, UniProt Q8N5J4 1-248).
T2 sequence: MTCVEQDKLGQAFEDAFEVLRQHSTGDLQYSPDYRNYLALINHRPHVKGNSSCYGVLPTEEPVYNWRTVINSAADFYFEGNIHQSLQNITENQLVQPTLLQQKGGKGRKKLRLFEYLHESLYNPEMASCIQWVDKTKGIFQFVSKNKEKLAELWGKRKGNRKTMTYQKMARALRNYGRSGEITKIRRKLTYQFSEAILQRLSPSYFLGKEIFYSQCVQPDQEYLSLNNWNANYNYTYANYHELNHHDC
Particulars: protein: recombinant; tags: N-terminal GST; dsDNA, one strand shown. Summed up: as §1

The target in another assay is ELF4 (Homo sapiens, UniProt Q99607 1-663). Particulars: protein: recombinant; tags: N-terminal GST; dsDNA, one strand shown. Summed up:
as §1

The target in a further assay is T3, ELK4 (Homo sapiens, UniProt P28324-2 1-405).
T3 sequence: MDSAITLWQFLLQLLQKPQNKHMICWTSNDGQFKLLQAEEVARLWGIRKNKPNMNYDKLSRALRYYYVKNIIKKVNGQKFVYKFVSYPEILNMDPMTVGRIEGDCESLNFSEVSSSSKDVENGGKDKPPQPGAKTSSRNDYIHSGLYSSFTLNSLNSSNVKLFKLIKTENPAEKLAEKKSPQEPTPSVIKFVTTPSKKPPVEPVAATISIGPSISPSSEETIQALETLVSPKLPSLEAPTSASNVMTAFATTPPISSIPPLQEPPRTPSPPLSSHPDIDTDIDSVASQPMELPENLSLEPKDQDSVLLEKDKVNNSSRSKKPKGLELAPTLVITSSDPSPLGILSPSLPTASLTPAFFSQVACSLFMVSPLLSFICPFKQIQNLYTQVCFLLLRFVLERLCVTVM
Particulars: protein: recombinant; tags: N-terminal GST; dsDNA, one strand shown. In outline: as §1

In the next assay the target is T4, ETV2 (Homo sapiens, UniProt O00321 1-342).
T4 sequence: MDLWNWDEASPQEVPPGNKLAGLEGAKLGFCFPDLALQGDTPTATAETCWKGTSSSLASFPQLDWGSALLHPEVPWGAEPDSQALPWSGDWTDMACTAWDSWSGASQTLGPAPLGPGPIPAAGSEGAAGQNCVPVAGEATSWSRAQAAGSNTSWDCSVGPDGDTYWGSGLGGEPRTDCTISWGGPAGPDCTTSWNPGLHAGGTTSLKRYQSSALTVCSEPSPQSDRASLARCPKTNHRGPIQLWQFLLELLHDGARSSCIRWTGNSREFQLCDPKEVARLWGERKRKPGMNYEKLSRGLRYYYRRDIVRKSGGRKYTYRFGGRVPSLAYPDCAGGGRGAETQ
The settings on record: protein: recombinant; tags: N-terminal GST; dsDNA, one strand shown. Summed up: as §1

The next assay has as its target T5, ELF3 (Homo sapiens, UniProt P78545 1-371).
T5 sequence: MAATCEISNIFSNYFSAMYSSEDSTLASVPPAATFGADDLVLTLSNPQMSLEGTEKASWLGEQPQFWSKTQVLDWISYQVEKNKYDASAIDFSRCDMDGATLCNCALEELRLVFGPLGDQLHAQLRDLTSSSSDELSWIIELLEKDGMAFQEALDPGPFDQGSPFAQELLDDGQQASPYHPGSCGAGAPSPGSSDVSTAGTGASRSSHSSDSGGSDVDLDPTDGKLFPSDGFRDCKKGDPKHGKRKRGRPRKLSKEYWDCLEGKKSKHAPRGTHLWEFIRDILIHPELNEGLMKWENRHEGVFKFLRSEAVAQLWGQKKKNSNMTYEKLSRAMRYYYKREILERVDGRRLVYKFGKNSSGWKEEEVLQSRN
The settings on record: protein: recombinant; tags: N-terminal GST; dsDNA, one strand shown. Summed up:
as §1

The next assay addresses CRX (Homo sapiens, UniProt O43186 1-299). Particulars: protein: recombinant; tags: N-terminal GST; dsDNA, one strand shown. Summed up: as §1
Another assay addresses ETV1 (Homo sapiens, UniProt P50549 1-477). Particulars: protein: recombinant; tags: N-terminal GST; dsDNA, one strand shown. Summed up: as §1
The target of another assay is T6, ERF (Homo sapiens, UniProt P50548 1-548).
T6 sequence: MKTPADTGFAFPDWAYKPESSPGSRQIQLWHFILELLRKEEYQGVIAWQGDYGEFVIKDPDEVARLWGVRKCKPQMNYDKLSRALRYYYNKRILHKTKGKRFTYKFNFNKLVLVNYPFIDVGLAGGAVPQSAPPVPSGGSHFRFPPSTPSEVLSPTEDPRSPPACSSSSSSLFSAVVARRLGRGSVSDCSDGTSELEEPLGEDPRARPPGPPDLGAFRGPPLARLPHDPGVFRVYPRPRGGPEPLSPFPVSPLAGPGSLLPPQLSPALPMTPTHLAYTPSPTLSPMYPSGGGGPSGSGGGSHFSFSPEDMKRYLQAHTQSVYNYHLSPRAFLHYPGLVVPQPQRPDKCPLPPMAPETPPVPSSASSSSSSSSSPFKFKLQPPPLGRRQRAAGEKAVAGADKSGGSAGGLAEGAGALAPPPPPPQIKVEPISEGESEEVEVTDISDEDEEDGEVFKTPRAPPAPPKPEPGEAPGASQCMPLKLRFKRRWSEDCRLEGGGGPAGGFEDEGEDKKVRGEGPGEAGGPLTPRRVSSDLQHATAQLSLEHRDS
Particulars: protein: recombinant; tags: N-terminal GST; dsDNA, one strand shown. In outline: as §1

The next assay addresses T7, ETV3L (Homo sapiens, UniProt Q6ZN32 1-361).
T7 sequence: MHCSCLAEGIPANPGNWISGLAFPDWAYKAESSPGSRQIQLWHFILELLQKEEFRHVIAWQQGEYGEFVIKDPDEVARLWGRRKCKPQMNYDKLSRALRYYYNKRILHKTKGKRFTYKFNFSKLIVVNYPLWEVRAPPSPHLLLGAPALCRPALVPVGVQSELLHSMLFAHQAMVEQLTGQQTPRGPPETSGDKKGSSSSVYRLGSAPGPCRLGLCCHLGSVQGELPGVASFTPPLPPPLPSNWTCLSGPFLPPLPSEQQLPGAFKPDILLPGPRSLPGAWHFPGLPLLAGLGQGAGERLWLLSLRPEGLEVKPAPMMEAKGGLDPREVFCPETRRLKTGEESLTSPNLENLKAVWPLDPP
Particulars: protein: recombinant; tags: N-terminal GST; dsDNA, one strand shown. In outline:
as §1

For the next assay, the target named is T8, ETS2 (Homo sapiens, UniProt P15036 1-469).
T8 sequence: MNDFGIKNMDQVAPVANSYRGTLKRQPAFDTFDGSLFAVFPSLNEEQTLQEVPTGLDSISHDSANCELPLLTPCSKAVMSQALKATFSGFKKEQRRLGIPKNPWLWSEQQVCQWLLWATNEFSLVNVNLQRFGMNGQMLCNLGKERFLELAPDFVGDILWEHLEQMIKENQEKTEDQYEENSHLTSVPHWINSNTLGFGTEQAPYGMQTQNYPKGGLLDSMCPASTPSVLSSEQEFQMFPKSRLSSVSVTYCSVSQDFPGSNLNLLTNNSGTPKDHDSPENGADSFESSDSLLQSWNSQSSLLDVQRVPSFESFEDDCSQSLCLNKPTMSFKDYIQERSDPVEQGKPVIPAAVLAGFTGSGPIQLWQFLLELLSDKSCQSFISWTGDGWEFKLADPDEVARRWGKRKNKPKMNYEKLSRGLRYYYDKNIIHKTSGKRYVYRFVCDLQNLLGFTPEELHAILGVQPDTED
The settings on record: protein: recombinant; tags: N-terminal GST; dsDNA, one strand shown. In outline:
as §1

The target in another assay is T9, SPDEF (Homo sapiens, UniProt O95238 1-335).
T9 sequence: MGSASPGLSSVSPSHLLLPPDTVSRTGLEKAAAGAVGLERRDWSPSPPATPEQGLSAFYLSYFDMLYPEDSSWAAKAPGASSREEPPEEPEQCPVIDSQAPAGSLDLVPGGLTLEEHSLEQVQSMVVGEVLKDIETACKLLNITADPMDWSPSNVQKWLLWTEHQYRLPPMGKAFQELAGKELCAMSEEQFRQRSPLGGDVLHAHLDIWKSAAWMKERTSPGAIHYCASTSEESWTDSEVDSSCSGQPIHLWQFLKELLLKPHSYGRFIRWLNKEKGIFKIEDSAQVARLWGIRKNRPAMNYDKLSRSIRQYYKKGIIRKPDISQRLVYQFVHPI
Particulars: protein: recombinant; tags: N-terminal GST; dsDNA, one strand shown. In outline: as §1

The target of a further assay is T10, ETV7 (Homo sapiens, UniProt Q9Y603 1-341).
T10 sequence: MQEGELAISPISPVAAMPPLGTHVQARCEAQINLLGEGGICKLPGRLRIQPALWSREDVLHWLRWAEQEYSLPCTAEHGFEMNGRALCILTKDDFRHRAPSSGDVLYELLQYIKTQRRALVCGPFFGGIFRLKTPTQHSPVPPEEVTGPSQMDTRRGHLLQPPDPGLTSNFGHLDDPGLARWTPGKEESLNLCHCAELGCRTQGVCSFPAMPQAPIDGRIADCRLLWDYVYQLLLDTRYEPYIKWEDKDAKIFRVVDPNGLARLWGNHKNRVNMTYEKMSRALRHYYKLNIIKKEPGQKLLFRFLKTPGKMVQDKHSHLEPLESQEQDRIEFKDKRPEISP
Particulars: protein: recombinant; tags: N-terminal GST; dsDNA, one strand shown. Summed up: as §1

In another assay the target is T11, ELF5 (Homo sapiens, UniProt Q9UKW6-2 1-255).
T11 sequence: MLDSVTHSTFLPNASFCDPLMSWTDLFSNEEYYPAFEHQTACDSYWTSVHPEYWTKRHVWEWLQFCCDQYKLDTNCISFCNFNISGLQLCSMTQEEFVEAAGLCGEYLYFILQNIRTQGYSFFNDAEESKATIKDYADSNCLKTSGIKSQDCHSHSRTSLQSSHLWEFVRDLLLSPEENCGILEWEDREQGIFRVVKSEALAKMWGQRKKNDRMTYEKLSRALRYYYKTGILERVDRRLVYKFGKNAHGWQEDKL
Particulars: protein: recombinant; tags: N-terminal GST; dsDNA, one strand shown. In outline: as §1

The target of another assay is T12, ETV3 (Homo sapiens, UniProt P41162-2 1-143).
T12 sequence: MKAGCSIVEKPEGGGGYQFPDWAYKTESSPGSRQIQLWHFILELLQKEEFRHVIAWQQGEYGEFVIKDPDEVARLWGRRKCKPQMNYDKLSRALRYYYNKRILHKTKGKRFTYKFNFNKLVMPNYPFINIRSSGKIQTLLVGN
Particulars: protein: recombinant; tags: N-terminal GST; dsDNA, one strand shown. In outline:
as §1

A further assay has as its target ETV6 (Homo sapiens, UniProt P41212 1-452). The settings on record: protein: recombinant; tags: N-terminal GST; dsDNA, one strand shown. Summed up: as §1

ETV1, sequence (P50549 whole entry): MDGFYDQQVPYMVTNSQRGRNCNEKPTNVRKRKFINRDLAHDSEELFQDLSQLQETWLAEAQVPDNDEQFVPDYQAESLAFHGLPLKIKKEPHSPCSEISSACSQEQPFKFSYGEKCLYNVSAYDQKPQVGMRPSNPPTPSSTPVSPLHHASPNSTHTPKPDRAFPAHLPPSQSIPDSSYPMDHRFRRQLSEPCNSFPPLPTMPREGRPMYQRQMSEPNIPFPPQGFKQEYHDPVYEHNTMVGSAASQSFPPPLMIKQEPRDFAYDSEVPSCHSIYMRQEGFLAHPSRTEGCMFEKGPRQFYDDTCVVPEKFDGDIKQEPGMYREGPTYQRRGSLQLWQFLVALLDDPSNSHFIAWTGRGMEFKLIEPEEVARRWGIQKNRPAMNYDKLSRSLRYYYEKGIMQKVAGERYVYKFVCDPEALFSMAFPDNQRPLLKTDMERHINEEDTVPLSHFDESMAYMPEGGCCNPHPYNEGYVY
HSF1, sequence (Q00613 whole entry): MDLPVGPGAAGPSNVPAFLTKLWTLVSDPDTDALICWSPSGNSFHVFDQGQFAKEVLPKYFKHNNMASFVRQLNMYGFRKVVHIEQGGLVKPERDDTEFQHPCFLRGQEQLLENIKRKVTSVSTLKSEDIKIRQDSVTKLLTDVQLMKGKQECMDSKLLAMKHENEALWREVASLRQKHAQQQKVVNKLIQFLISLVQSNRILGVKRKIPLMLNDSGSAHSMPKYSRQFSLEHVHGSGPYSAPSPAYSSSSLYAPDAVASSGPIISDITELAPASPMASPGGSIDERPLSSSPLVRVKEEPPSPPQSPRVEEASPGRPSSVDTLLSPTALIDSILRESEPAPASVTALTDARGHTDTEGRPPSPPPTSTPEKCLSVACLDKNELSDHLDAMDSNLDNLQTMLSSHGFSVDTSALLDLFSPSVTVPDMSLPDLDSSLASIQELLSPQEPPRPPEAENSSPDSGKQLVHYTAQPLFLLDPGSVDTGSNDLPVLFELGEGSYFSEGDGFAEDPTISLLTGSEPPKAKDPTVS
CRX, sequence (O43186 whole entry): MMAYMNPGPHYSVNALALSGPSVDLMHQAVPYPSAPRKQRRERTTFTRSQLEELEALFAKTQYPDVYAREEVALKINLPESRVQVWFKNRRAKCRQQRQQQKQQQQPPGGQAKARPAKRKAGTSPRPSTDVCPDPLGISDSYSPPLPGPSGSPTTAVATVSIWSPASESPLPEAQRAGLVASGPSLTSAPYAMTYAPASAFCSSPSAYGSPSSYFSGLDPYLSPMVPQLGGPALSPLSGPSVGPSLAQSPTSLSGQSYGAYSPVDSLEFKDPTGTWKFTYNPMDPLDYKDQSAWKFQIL
ETV5, sequence (P41161 whole entry): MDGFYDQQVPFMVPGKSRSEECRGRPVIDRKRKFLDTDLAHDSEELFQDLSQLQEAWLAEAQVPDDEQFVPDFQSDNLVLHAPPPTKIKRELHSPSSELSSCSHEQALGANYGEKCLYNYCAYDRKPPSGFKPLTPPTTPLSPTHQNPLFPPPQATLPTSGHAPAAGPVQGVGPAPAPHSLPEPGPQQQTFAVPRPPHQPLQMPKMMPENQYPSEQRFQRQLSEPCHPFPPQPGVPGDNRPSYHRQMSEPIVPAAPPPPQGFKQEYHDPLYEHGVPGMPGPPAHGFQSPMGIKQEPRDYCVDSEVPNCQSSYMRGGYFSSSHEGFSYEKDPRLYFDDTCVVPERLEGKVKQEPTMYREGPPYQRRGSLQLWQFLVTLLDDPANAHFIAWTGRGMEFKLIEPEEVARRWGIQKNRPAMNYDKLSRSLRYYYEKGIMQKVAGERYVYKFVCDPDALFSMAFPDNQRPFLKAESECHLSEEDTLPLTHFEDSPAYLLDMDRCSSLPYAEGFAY
ELF4, sequence (Q99607 whole entry): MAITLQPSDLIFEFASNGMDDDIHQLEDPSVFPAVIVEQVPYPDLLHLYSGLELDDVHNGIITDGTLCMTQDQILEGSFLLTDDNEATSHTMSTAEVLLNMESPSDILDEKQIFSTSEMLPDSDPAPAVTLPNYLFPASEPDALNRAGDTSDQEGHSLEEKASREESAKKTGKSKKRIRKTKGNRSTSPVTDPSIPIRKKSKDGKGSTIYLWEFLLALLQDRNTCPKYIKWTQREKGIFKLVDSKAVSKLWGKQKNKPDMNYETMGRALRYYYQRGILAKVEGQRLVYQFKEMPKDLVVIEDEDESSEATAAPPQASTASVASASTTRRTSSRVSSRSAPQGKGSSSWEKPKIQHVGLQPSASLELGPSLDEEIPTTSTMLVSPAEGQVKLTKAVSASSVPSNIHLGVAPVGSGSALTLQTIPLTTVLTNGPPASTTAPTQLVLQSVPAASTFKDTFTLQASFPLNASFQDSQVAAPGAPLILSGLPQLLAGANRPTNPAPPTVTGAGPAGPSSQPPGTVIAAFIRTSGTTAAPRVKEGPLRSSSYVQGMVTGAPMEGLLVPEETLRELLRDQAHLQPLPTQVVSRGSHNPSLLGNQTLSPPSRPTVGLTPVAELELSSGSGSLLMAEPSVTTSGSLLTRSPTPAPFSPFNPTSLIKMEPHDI
ETV6, sequence (P41212 whole entry): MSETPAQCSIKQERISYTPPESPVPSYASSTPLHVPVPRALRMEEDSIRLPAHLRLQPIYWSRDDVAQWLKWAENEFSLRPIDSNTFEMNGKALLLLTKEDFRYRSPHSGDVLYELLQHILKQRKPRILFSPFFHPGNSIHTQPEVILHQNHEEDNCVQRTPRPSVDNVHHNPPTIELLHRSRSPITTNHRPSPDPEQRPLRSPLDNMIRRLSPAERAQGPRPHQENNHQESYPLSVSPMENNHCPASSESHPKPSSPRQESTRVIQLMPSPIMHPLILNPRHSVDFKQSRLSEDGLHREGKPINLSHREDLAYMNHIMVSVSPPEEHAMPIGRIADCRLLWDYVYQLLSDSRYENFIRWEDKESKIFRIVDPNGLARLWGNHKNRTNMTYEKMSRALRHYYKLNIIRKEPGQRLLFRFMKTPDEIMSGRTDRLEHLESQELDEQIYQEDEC

For the sequence CCTTGC, the binding signal with FEV was 1.27 fold enrichment (6-mer frequency, TF over GST control); in the assay with ETV5 it was 1.17 fold enrichment (6-mer frequency, TF over GST control); with HSF1 it was 1.04 fold enrichment (6-mer frequency, TF over GST control); with SPIC, 1.45 fold enrichment (6-mer frequency, TF over GST control); with ELF4 it was 1.27 fold enrichment (6-mer frequency, TF over GST control); with ELK4, 1.2 fold enrichment (6-mer frequency, TF over GST control). Also, the binding signal with ETV2 is 1.44 fold enrichment (6-mer frequency, TF over GST control); in the assay with ELF3, 1.49 fold enrichment (6-mer frequency, TF over GST control); with CRX it was 1.02 fold enrichment (6-mer frequency, TF over GST control); with ETV1, 1.33 fold enrichment (6-mer frequency, TF over GST control); in the assay with ERF, 1.43 fold enrichment (6-mer frequency, TF over GST control); with ETV3L it was 1.42 fold enrichment (6-mer frequency, TF over GST control). The binding signal was 1.22 fold enrichment (6-mer frequency, TF over GST control) with ETS2; 1.34 fold enrichment (6-mer frequency, TF over GST control) in the assay with SPDEF; 1.41 fold enrichment (6-mer frequency, TF over GST control) in the assay with ETV7; 1.28 fold enrichment (6-mer frequency, TF over GST control) with ELF5; 1.35 fold enrichment (6-mer frequency, TF over GST control) with ETV3; 1.21 fold enrichment (6-mer frequency, TF over GST control) in the assay with ETV6.
